In assay [1] the test system is Wnt5a (protein binding on small-molecule microarray). Kind of assay: small molecules binding Wnt5a protein – biophysical, small-molecule microarray, 635/667 nm fluorescence, primary screen (AID 1142).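 Further: fluorescence read at 667 nm with signal to noise per printed feature.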 The following applies: 635 nm fluorescence, higher = more signal.
Assay [2] is described as follows: ATP-based viability of Huh7 replicon cells – cell-based, CellTiter-Glo luminescence, basal, 48 h, cytotoxicity control for HCV replication inhibitor project, primary screen (AID 1143).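 Further: Huh7 hepatoma cells carrying a hepatitis C replication reporter with no stimulus; test concentration not given here.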 The following applies: higher = more signal, called active from +8 up or from −8 down. Background: In antiviral work, replicon cells carry a viral genome segment that copies itself.

Assay [3] can be described thus: Pseudomonas biofilm growth suppression – PAO1 strain, BacTiter-Glo luminescence, LB-PBS, primary screen (AID 1144). The following applies: P. aeruginosa PAO1 biofilm, 12 h, higher = more signal.
Assay [4] can be described thus: basal CRE-LacZ reporter activity in PC12 – cell-based, unstimulated, primary screen (AID 1145). To be noted: no forskolin, luminescence, 4.5 h, higher = more signal, called active from +8 up or from −8 down.
The nature of assay [5]: forskolin-driven CRE-LacZ activity in PC12 – cell-based, CRE-LacZ reporter, forskolin-stimulated, primary screen (AID 1146).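 Further: PC12 cells with 6xCRE LacZ reporter stimulated by forskolin 10 µM; beta-galactosidase reporter signal reflecting CREB driven transcription.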 To be noted: luminescence, 4.5 h, higher = more signal, called active from +8 up or from −8 down.
Assay [6] addresses Streptavidin (Streptomyces avidinii) (UniProt P22629). Kind of assay: compounds binding control protein streptavidin – biophysical, small-molecule microarray, 635/667 nm fluorescence, artefact control for SMM compound annotation, primary screen (AID 1147).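 Further: signal reflects streptavidin binding to arrayed compounds as a control protein.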 To be noted: higher = more signal.
Assay [7] in a line: probe aInhba binding on compound microarray – biochemical, small-molecule microarray, 635/667 nm fluorescence, primary screen (AID 1148).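 Further: score merges 667nm spot fluorescence with signal-to-noise for antibody binding to printed compounds.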 The following applies: higher = more signal.
In assay [8] the target is Torsin-1A (Homo sapiens) (UniProt O14656). Kind of assay: TOR1A wild-type binding on microarray – cell lysate, small-molecule microarray, lysate, 635/667 nm, primary screen (AID 1149). The following applies: COS7 hTOR1A-WT lysate, 635 nm fluorescence, higher = more signal.
The target is the same in assay [9]. Kind of assay: torsin A mutant lysate binding on microarrays – cell lysate, small-molecule microarray, COS7 lysate, 635/667 nm fluorescence, primary screen (AID 1150).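 Further: score pools 667 nm emission and signal to noise measuring lysate protein binding.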 To be noted: COS7 hTOR1A mutant lysate, 635 nm fluorescence, higher = more signal.
Assay [10] concerns Sonic hedgehog protein (Shh). Kind of assay: Sonic hedgehog microarray binding compounds – biochemical, small-molecule microarray, 635/667 nm fluorescence, primary screen (AID 1151).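 Further: Shh protein binding to compounds spotted on small-molecule microarray slides; score combines spot fluorescence intensity with signal-to-noise across triplicate slides.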 The following applies: 635 nm fluorescence, higher = more signal.
A short description of assay [11]: optical density shifts of acrAB sulA E. coli – strain DRC41, OD650, 48 h, E. coli filamentation inducer project, primary screen (AID 1152).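 Further: E. coli MC1000 strain DRC41 lacking acrAB efflux pump and sulA.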 To be noted: higher = more signal, called active from +8 up or from −8 down.
Assay [12] is described as follows: probe aLefty1 binding on compound microarray – biochemical, small-molecule microarray, 635/667 nm fluorescence, primary screen (AID 1153).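 Further: score merges spot fluorescence with signal-to-noise ratio from the scanned slide images.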 To be noted: higher = more signal.
A short description of assay [13]: plasmodial surface anion channel blockers, osmotic lysis – cell-based, P. falciparum Indochina, OD700, 1 h, primary screen (AID 1154). To be noted: P. falciparum Indochina infected RBC osmotic lysis, higher = more signal, called active from +8 up or from −8 down.
Assay [14] can be described thus: plasmodial surface anion channel blockers, osmotic lysis – cell-based, P. falciparum Indochina, OD700, 2 h, primary screen (AID 1155).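 Further: lysis reports solute entry through the parasite surface anion channel PSAC.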 To be noted: P. falciparum Indochina infected erythrocytes, higher = more signal, called active from +8 up or from −8 down.
Assay [15] in a line: changes in parasitized red cell lysis, either direction – P. falciparum Indochina, OD700, 3 h, PSAC antagonist project, primary screen (AID 1156). The following applies: P. falciparum-infected erythrocytes, osmotic lysis, higher = more signal, called active from +8 up or from −8 down.
Assay [16] in a line: plasmodial surface anion channel blockers, osmotic lysis – cell-based, P. falciparum Indochina, OD700, 18 h, primary screen (AID 1157). The following applies: P. falciparum Indochina infected erythrocytes, osmotic lysis OD700, 18 h; higher = more signal, called active from +8 up or from −8 down.
Assay [17] can be described thus: S6 kinase pathway phospho-S6 level changes – cell-based, A549, cytoblot, luminescence, serum-stimulated, primary screen (AID 1158).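 Further: serum-stimulated A549 lung adenocarcinoma cells; signal is phosphorylated S6 detected by cytoblot immunostaining with HRP secondary.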 To be noted: 5 h, higher = more signal.
Assay [18] addresses NADPH oxidase 2 (Homo sapiens) (UniProt P04839). Kind of assay: compounds shifting NOX2 Amplex Red fluorescence – cell-based, HEK293-NOX2, PMA-stimulated, NOX inhibitor project, primary screen (AID 1159). Further: test concentration not given here. To be noted: 45 min, higher = more signal, called active from +8 up or from −8 down.
Assay [19] concerns the target NADPH oxidase 4 (Homo sapiens) (UniProt Q9NPH5). Kind of assay: compounds shifting NOX4 Amplex Red fluorescence – cell-based, HEK293-NOX4, tetracycline-induced, NOX inhibitor project, primary screen (AID 1160). To be noted: HEK293-NOX4, Amplex Red H2O2 fluorescence, 45 min; higher = more signal, called active from +8 up or from −8 down.
For assay [20], the target named is NADPH oxidase 5 (Homo sapiens) (UniProt Q96PH1). Kind of assay: compounds shifting NOX5 Amplex Red fluorescence – cell-based, HEK293-NOX5, NOX inhibitor project, primary screen (AID 1161). To be noted: HEK293-NOX5, ionomycin, 45 min, higher = more signal.

The source made the active and inactive calls. Unless noted, how the calls were made is not given here.

Chain of Streptavidin (Streptomyces avidinii) (P22629 whole entry, looked up): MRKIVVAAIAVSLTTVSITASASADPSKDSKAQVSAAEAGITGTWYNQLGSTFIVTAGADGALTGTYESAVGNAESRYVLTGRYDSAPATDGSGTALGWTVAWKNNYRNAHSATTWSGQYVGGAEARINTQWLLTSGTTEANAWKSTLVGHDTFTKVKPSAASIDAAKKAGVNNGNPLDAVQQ
Chain of NADPH oxidase 5 (Homo sapiens) (Q96PH1 whole entry, looked up): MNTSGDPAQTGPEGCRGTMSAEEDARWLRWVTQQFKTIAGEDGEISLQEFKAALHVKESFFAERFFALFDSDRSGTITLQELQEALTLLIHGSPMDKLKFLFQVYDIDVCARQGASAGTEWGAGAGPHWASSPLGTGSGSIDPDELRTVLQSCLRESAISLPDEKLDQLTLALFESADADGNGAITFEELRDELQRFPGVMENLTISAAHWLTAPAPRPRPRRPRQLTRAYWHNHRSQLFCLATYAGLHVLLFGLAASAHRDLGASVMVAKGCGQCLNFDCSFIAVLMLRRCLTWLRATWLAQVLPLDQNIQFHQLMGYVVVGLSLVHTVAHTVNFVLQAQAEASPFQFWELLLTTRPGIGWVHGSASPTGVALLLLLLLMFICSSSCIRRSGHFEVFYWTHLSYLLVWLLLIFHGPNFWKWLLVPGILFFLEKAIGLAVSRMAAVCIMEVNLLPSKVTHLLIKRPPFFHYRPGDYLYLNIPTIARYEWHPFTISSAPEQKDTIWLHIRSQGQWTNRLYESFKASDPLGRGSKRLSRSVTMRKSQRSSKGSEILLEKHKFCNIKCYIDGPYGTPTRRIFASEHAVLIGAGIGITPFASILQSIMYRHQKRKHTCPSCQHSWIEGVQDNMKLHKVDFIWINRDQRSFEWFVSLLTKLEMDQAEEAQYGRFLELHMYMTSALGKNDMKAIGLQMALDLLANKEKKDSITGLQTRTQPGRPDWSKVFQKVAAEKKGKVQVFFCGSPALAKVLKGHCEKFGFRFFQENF
Chain of NADPH oxidase 4 (Homo sapiens) (Q9NPH5 whole entry, looked up): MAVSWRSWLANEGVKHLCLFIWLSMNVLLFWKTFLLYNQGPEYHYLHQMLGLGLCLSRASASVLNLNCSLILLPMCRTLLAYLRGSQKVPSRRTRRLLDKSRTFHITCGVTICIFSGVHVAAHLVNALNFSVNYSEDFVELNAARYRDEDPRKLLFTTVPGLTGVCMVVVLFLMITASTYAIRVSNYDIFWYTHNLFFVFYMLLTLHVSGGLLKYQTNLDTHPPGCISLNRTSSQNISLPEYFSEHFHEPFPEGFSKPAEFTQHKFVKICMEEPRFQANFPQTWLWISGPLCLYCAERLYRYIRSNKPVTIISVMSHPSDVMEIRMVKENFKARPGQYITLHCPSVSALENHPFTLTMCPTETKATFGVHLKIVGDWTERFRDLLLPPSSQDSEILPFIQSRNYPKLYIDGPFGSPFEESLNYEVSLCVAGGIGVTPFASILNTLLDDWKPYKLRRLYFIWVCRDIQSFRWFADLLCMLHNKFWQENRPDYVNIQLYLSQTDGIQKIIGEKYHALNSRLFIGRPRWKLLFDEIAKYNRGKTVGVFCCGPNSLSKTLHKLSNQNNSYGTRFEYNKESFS
Chain of NADPH oxidase 2 (Homo sapiens) (P04839 whole entry, looked up): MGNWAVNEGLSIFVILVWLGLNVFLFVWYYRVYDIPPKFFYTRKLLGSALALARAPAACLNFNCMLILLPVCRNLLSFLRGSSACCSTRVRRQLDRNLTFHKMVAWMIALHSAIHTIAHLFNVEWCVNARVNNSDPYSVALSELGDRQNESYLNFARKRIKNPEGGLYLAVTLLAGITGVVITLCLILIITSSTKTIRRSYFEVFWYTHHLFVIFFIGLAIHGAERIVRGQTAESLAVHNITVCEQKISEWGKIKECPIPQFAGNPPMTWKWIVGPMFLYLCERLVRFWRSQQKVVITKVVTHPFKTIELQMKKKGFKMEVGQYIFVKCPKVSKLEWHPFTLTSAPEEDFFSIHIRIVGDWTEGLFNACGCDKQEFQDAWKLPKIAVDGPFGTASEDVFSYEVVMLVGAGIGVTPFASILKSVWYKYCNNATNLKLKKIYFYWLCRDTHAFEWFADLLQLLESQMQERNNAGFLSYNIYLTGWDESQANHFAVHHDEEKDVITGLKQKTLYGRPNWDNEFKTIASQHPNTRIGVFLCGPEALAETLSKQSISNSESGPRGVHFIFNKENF
Chain of Torsin-1A (Homo sapiens) (O14656 whole entry, looked up): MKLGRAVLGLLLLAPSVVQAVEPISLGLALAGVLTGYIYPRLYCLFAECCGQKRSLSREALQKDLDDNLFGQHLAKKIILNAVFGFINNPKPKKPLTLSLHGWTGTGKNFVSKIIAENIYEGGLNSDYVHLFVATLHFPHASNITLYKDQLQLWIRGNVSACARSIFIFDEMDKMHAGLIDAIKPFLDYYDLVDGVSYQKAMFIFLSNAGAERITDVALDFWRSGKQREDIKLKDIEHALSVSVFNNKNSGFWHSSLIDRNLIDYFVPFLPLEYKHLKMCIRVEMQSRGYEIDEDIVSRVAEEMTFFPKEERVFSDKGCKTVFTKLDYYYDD

Regarding `COc1ccc([Si](C)(C)[C@H]2[C@H](CC(=O)N(CCO)Cc3ccccc3)O[C@@]3(C(=O)N(Cc4cccc(N5CCCCC5=O)c4)c4ccccc43)[C@@H]2C)cc1`, the composite z-score in assay [1] was 0.0763; in assay [6], 0.0037; in assay [7] it was -0.0719; with Torsin-1A (Homo sapiens) [8] it was 0.444; with Torsin-1A (Homo sapiens) [9], 0.793; in assay [10], 2.13. This compound also showed a composite z-score in assay [12] of 0.109. In addition, the z-score in assay [2] is -4.74 (inactive); in assay [3], -0.937 (inactive); in [4], 3.13 (inactive); in assay [5], -1.32 (inactive); in assay [11] it was 1.52 (inactive); in assay [13] it was 11.3 (active). In addition, the z-score in assay [14] is 1.31 (inactive); in assay [15], 0.4 (inactive); in assay [16], -0.553 (inactive); in [17] it was 2.6; in [18], 0.0671 (inactive); in assay [19], 0.591 (inactive). Besides, the z-score in assay [20] amounted to 2.24.
As to `C=CCC(OC(C)=O)[C@@H]1[C@@H](N(Cc2cccc3ccccc23)C(=O)c2ccc(C)cc2)c2cc(OCCCO)ccc2N1C(=O)Cc1ccc2ccccc2c1` (stereo not given in full), the composite z-score in assay [1] was 0.245; in assay [6], 0.652; in assay [7] it was -0.101; with Torsin-1A (Homo sapiens) [8] it was 0.125; in the assay with Torsin-1A (Homo sapiens) [9], -0.564; in assay [10] it was -0.0314. The same compound returned a composite z-score in assay [12] of 0.167. In addition, the z-score in assay [2] was -0.72 (inactive); in assay [3], -0.234 (inactive); in assay [4], 1.46 (inactive); in [5], -0.0127 (inactive); in assay [11], 2.62 (inactive); in assay [13] it was 0.483 (inactive). Besides, the z-score is -0.407 (inactive) in assay [14]; -0.419 (inactive) in [15]; -1.2 (inactive) in assay [16]; 2.14 in assay [17]; -2.56 (inactive) in assay [18]; 1.08 (inactive) in assay [19]. In [20], the z-score came out at 2.41.
For the compound `C[C@]1(C(=O)NC2CC2)c2ccccc2C(=O)N(Cc2cc(F)cc(C(F)(F)F)c2)[C@H]1c1ccc(CO)cc1`, the composite z-score in assay [1] is -0.76; in assay [6], -0.827; in [7], -0.242; with Torsin-1A (Homo sapiens) [8] it was -2.36; in the assay with Torsin-1A (Homo sapiens) [9], 0.416; in [10], 1.62. The compound also came in with a composite z-score in [12] of -0.351. Moreover, the z-score in assay [2] is -2.15 (inactive); in assay [3], -1.05 (inactive); in assay [4], 0.764 (inactive); in assay [5], 0.864 (inactive); in assay [11], 0.256 (inactive); in [13] it was 3.02 (inactive). Moreover, the z-score in assay [14] was 0.334 (inactive); in assay [15], 0.678 (inactive); in assay [16], 0.597 (inactive); in assay [17], 0.0446; in [18], -0.0377 (inactive); in [19] it was -0.978 (inactive). Besides, the z-score in assay [20] is -1.46.
Take `COc1cccc(C)c1NC(=O)O[C@H]1[C@H](OC(=O)Nc2ccc3c(c2)OCO3)[C@H](OC(=O)Nc2ccc3c(c2)OCO3)[C@@H](OC)O[C@@H]1CO`: the composite z-score in assay [1] was 0.469; in [6], 1.2; in assay [7], 0.226; with Torsin-1A (Homo sapiens) [8], -0.148; with Torsin-1A (Homo sapiens) [9] it was 0.533; in assay [10], 2.02. This compound also registered a composite z-score in assay [12] of 0.855. Besides, the z-score in assay [2] is -2.59 (inactive); in assay [3] it was 1.05 (inactive); in [4] it was 0.558 (inactive); in [5] it was -1.04 (inactive); in assay [11], -0.66 (inactive); in assay [13], 10.7 (active). Also, the z-score in [14] was 1.4 (inactive); in assay [15], 1.14 (inactive); in assay [16], 0.691 (inactive); in [17] it was -0.0632; in assay [18] it was -1.52 (inactive); in assay [19], -0.848 (inactive). Besides, the z-score in [20] was -1.37.
`C=CC[C@]12N=C(c3ccc(OCCCO)cc3)O[C@H]1c1ccccc1N(CCC)C2=O`: the composite z-score is 0.587 in assay [1]; -0.256 in assay [6]; 0.562 in assay [7]; 0.234 in the assay with Torsin-1A (Homo sapiens) [8]; 0.397 with Torsin-1A (Homo sapiens) [9]; 1.61 in assay [10]. Also, the composite z-score in [12] came out at 1.26. The z-score is -3.39 (inactive) in assay [2]; 0.552 (inactive) in [3]; 0.866 (inactive) in [4]; -0.743 (inactive) in assay [5]; -0.0423 (inactive) in assay [11]; 32.8 (active) in assay [13]. Further, the z-score in [14] is 33.1 (active); in [15], 2.98 (inactive); in assay [16] it was 4.84 (inactive); in [17] it was 0.204; in assay [18], -2.03 (inactive); in assay [19] it was 0.00147 (inactive). Besides, the z-score in assay [20] is -1.71.
For `COc1ccc(C(=O)Nc2cccc(CN3C(=O)[C@]4(O[C@H](CC(=O)N(CCO)Cc5ccccc5)[C@@H]([Si](C)(C)c5ccc(OC)cc5)[C@@H]4C)c4ccccc43)c2)cc1`, the composite z-score in [1] was 0.997; in assay [6], 0.127; in assay [7], -0.0131; with Torsin-1A (Homo sapiens) [8], 0.0401; with Torsin-1A (Homo sapiens) [9], 0.395; in [10] it was 1.48. Besides, the composite z-score in [12] amounted to 0.0892. In addition, the z-score in assay [2] is -4.13 (inactive); in assay [3], 0.172 (inactive); in [4], 1.72 (inactive); in [5] it was -1.33 (inactive); in [11] it was 0.556 (inactive); in [13], 4.41 (inactive). Besides, the z-score in [14] is 0.614 (inactive); in assay [15], 0.0064 (inactive); in assay [16] it was 0.795 (inactive); in assay [17], 0.805; in assay [18], 0.936 (inactive); in assay [19] it was 0.871 (inactive). Moreover, the z-score in assay [20] worked out at 3.51.
With `COCCCNC(=O)[C@@]1(Cc2ccccc2I)c2ccccc2C(=O)N(Cc2ccccc2OC)[C@H]1c1ccc(CO)cc1`, the composite z-score in [1] is -0.43; in assay [6], -0.67; in [7], -0.162; in the assay with Torsin-1A (Homo sapiens) [8], 0.884; with Torsin-1A (Homo sapiens) [9], 0.431; in assay [10], -0.845. This compound yielded a composite z-score in assay [12] of -0.164. Besides, the z-score in assay [2] is -3.39 (inactive); in assay [3], 0.767 (inactive); in assay [4] it was 0.531 (inactive); in assay [5] it was -0.797 (inactive); in assay [11], 0.567 (inactive); in [13] it was 10.1 (active). Also, the z-score is 1.27 (inactive) in assay [14]; 1.73 (inactive) in [15]; 0.576 (inactive) in [16]; -0.0483 in [17]; -1.68 (inactive) in assay [18]; 0.642 (inactive) in [19]. Also, in [20], the z-score is -1.19.
Regarding `O=C1O[C@H](c2ccccc2)[C@H](c2ccccc2)N2[C@H]1[C@@H](C(=O)N1CCCCCCC1)[C@]1(C(=O)Nc3ccc(C#CCCO)cc31)[C@H]2c1ccc(O)cc1`, the composite z-score in assay [1] was 2.43; in assay [6], 3.86; in assay [7] it was 1.84; in the assay with Torsin-1A (Homo sapiens) [8], 3.62; with Torsin-1A (Homo sapiens) [9], 3.34; in assay [10] it was 2.36. Also, the composite z-score in assay [12] is 3.06. Also, the z-score is -1.76 (inactive) in assay [2]; -0.575 (inactive) in assay [3]; -0.438 (inactive) in [4]; -1.23 (inactive) in assay [5]; 1.48 (inactive) in assay [11]; 1.01 (inactive) in [13]. In addition, the z-score in assay [14] is -0.0898 (inactive); in assay [15] it was 0.0261 (inactive); in assay [16] it was 0.295 (inactive); in assay [17] it was 0.0374; in [18] it was 1.28 (inactive); in assay [19] it was 0.892 (inactive). Moreover, in [20], the z-score came out at 1.38.

(Values after PubChem BioAssay.)
